From PubChem BioAssay AID1347426 (Functional Genomics Laboratory (NCATS/FGL), 2020)
The whole screen tested about 31,000 sequences, of which about 1,400 (4.5%) were called active. This is one part of a sample in which actives are shown more often than they occur. Values without a mark were called inactive.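 Rule for the calls: active = median seed-adjusted z-score above 1 or below -1; inactive = the rest.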

Assay: Novel Modifiers of Survival Motor Neuron (SMN) Protein: Gene Identification via Genome-wide siRNA Screen;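 note: luminescence tracks full-length SMN protein made from the SMN2 reporter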
Settings: HEK293T SMN2-luciferase reporter, siRNA knockdown, 72 h; actives lie on both sides
Description: Spinal muscular atrophy (SMA) is the most common neuromuscular autosomal recessive disorder and one of the leading genetic causes of infant death. SMA results from mutations inducing loss of function or deletion in the survival of motor neuron-1 gene (SMN1), leading to deficiency of the survival motor neuron (SMN) protein. Although a second nearly identical gene, SMN2, is retained in humans, its expression primarily produces an aberrantly spliced isoform that is largely unstable and quickly degraded. We performed a genome-wide RNAi screen using a cell-based reporter assay to identify genes and pathways that modulate SMN protein stability. The screen identified over 200 genes that led to the greatest increase or decrease in luciferase expression.
Using HEK293T cells stably expressing a luciferase reporter that combines the promoter and splicing based cassettes in tandem with the major portion of the native SMN2 cDNA with luciferase, we performed a genome-wide RNAi screen to identify modulators of SMN protein levels. Luciferase is expressed when full-length SMN protein is generated with luminescence signal proportional to SMN protein levels. Our luciferase-based reporter assay was used to screen Ambion Silencer Select Human Druggable Genome siRNA library (10418 genes, 3 unique siRNAs per gene) using lipid-based reverse transfection.
Briefly, 1 pmol of each siRNA was spotted to a well of a 384-well plate (Corning, Corning, NY) and 20 microL of serum-free DMEM containing […] of Lipofectamine RNAiMax (Life Technologies, Carlsbad, CA) was then added to each well. Transfected cells were maintained at 37 degrees C in 5% CO2 for 72 hours, 20 microL of ONE-Glo Reagent (Promega) was added to wells for luciferase quantification. Raw luminescence reads were normalized to Ambion(R) Silencer(R) Negative Control #2 siRNA, then log10 transformed. A robust statistical measure of median absolute deviation (MAD) to standardize siRNA activities from each screen. Common Seed Analysis was used to help prioritize clean hits as opposed to those appearing to arise from seed based off-target effects. Candidate modulators were defined as the genes having a MAD score greater than 1.0 or less than -1.0.

Question: Which median seed-adjusted z-score does the source give for GACUGCUGCUUAUCAACAATT against SPR here?
Answer: 0.0329

Question: Which median seed-adjusted z-score does the source give for AUAAAUACCUCGGACAUUATT against EIF1AX here?
Answer: 0.878

Question: For GCCUUUGCAGGUAUCAGAATT against LYPLA1, which median seed-adjusted z-score is on record?
Answer: 0

Question: With GCUGUGAUCUCAUGGAUCATT against KLHL3 as the sequence, how does the median seed-adjusted z-score read?
Answer: -0.237

Question: For UAAAGUUCUUUUAUCCAUUTT against UBE2D3, which median seed-adjusted z-score is on record?
Answer: 1.62 (active)

Question: Which median seed-adjusted z-score does the source give for CUGCUAGUCUGUCUCCAAATT against SPINK7 here?
Answer: -0.409

Question: For GAGUCGCUUUAGCUCCGAATT against XPNPEP2, which median seed-adjusted z-score is on record?
Answer: -0.158

Question: Which median seed-adjusted z-score does the source give for GCGACUCCUAGAGAACAAATT against LSG1 here?
Answer: 1.31 (active)

Question: Which median seed-adjusted z-score does the source give for CCAAUCUGGUGACGAUUUATT against SP110 here?
Answer: -0.788

Question: For CCCUUAAUUUUGUAACAGATT against SLC7A6, which median seed-adjusted z-score is on record?
Answer: -0.0877

Question: For GAAAGAUGCAAAAGACAAATT against SFPQ, which median seed-adjusted z-score is on record?
Answer: -1.15 (active)

Question: With GGAUCACCAACAAUCGCAATT against PDE6A as the sequence, how does the median seed-adjusted z-score read?
Answer: 1.25 (active)

Question: With CAUAACCACUUUAAAGUCATT against GAB1 as the sequence, how does the median seed-adjusted z-score read?
Answer: 0.373

Question: Which median seed-adjusted z-score does the source give for CGCGUUCUUCGAUAUGGUATT against PCDHGB6 here?
Answer: 0.34

Question: With CGCUUACAAGGUCAACAUUTT against S1PR3 as the sequence, how does the median seed-adjusted z-score read?
Answer: -0.0931

Question: With GCACGGUAAUUUUGACAGUTT against CD302 as the sequence, how does the median seed-adjusted z-score read?
Answer: 0.0818

Question: Which median seed-adjusted z-score does the source give for CCUUAUCCGAGAAUACAUUTT against TUBAL3 here?
Answer: 1.05 (active)

Question: For GCUCAGAUAAAGUACAGAATT against GGCX, which median seed-adjusted z-score is on record?
Answer: -0.362

Question: For GGAAUUGGUUUCAGUCAAATT against RCOR1, which median seed-adjusted z-score is on record?
Answer: -1.13 (active)

Question: For CAUCAAAGAUUGCACUUCATT against TOMM34, which median seed-adjusted z-score is on record?
Answer: -0.503

Question: Which median seed-adjusted z-score does the source give for AGGUGAUGUCGGUCGGAGATT against RAB24 here?
Answer: 0.123

Question: With CCAUCUCCUCUGAAACGUATT against RREB1 as the sequence, how does the median seed-adjusted z-score read?
Answer: -0.414

Question: Which median seed-adjusted z-score does the source give for GGUAAAGGGAAGUAACUAUTT against SLC2A13 here?
Answer: -0.0451

Question: With CGGCCUUCAUCGCAGUACATT against SLC7A5 as the sequence, how does the median seed-adjusted z-score read?
Answer: 0.00397

Question: Which median seed-adjusted z-score does the source give for GCAAUCUUGUUGUACACCATT against ZNF432 here?
Answer: -0.124

Question: For GCCCUGCGGUACAAUGUCATT against APOBEC2, which median seed-adjusted z-score is on record?
Answer: 0.232

Question: Which median seed-adjusted z-score does the source give for GCCUGCAAGUGUCCCAAAATT against NTN1 here?
Answer: -0.0419

Question: With CCUUGCCUCUAUGAGAUCATT against CHCHD2 as the sequence, how does the median seed-adjusted z-score read?
Answer: 0.0884

Question: For CGAAGGCCUUGUGAACAGATT against FOSL1, which median seed-adjusted z-score is on record?
Answer: -0.431

Question: Which median seed-adjusted z-score does the source give for CAUUGUCUAUCAUCGCAAATT against NEB here?
Answer: 0.0485
